Compound activity as filed in PubChem BioAssay.
Most compounds without a hit are left out; they make up all but 4.1% or so of the library.
LEDGF integ inh = blocks HIV-1 LEDGF/p75-dependent DNA integration. AID 743269. 370,000 compounds, 0.64% hits. TR-FRET IN-LEDGF/p75 DNA integration, Eu/Cy5. inhibition, % at 3.7 µM;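 active = inhibition above the screen-wide mean plus 3 SD, cut at about 13% in these data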;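 also: signal is the Cy5 over europium emission ratio at 671 and 618 nm; 0% = plate median of compound wells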
ABHD5-PLIN5 inh = inhibitors of human ABHD5-perilipin-5 interaction. Split G. princeps luciferase complementation, luminescence, 4 h. inhibition, % at 4 µM. 360,000 compounds, 0.78% hits;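 active = inhibition above the mean inhibition across every tested compound plus 3 SD, cut at about 22% in these data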;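 also: 0% = DMSO only wells and the 100% control is not disclosed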
MBD2 inh = blocks human MBD2 binding to methylated DNA; Q9UBB5; TR-FRET, MBD2 binding to methylated oligonucleotide; inhibition, % at 4.4 µM; 370,000 compounds, 0.31% hits; AID 686964; in the data active = inhibition above about 13%
UHRF1 binding = UHRF1 methyl-DNA binding inhibition | 370,000 compounds, 0.75% hits | inhibition, % at 4.4 µM | UHRF1 binding to methylated oligo, TR-FRET | Q96T88; in the data active = inhibition above about 21%;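 also: UHRF1 SRA domain binding a hemimethylated CpG hairpin DNA probe; 0% = median of test compound wells and 100% = reference inhibitor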
PRMT1 inh = blocks human protein arginine methyltransferase 1 | recombinant PRMT1, activity-based probe fluorescence polarization | inhibition, % at 2.79 µM | 370,000 compounds, 1.3% hits;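 active = inhibition above about 21% made by adding two undisclosed values, limit read from the data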
Target sequence (Q99873 whole entry, looked up): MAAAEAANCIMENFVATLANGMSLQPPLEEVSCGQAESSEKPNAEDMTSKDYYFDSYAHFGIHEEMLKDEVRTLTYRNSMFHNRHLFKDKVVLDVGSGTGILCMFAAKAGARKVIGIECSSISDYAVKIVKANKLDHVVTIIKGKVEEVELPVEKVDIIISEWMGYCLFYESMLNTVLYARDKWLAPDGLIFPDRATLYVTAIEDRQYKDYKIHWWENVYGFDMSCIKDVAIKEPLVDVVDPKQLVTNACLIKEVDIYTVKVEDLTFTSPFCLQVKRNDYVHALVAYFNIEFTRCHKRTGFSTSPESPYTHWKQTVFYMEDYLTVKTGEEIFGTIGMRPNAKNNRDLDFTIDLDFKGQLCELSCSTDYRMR
rCAG binder = binds r(CAG) RNA repeats; r(CAG) RNA repeat, TO-PRO-1 dye displacement fluorescence; inhibition, % at 3 µM; 370,000 compounds, 1.3% hits; AID 651821;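 active = inhibition above the plate cutoff, the mean of all test compounds on that plate plus 3 SD, cut at about 35% in these data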;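 also: 0% = DMSO alone and 100% = 100 µM mitoxantrone as full dye displacement; higher means more dye released from RNA so lower well fluorescence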
rCAG bind conf = r(CAG) RNA repeat binding, confirmation; shares compounds with rCAG binder; TO-PRO-1 dye displacement fluorescence; inhibition, % at 3 µM; 4,300 compounds, 70% hits; AID 652065;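 active = inhibition above a per-plate cutoff, the mean inhibition of sample wells plus 3 SD, cut at about 35% in these data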;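 also: loss of TO-PRO-1 fluorescence as compound displaces dye from 1x1 AA loop RNA; 0% = DMSO only wells and 100% = 100 µM mitoxantrone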
dCAG dye counter = DNA CAG dye complex inhibition counter-screen; shares compounds with rCAG binder; d(CAG) DNA oligo TO-PRO-1 dye displacement, fluorescence; inhibition, % at 3 µM; 4,300 compounds, 94% hits;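 active = inhibition above its plate's cutoff, the mean test-well inhibition plus 3 SD, cut at about 4.8% in these data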;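 also: 0% = DNA dye mix with DMSO and 100% = 100 µM mitoxantrone; hits displace the dye from DNA and so lower well fluorescence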
* hit, by the source's call; . = not tested or not shown.

SMILES	LEDGF integ inh	ABHD5-PLIN5 inh	MBD2 inh	UHRF1 binding	PRMT1 inh	rCAG binder	rCAG bind conf	dCAG dye counter
O=C1NC(=O)C2C3C=CC(C12)C1C(=O)NC(=O)C31 (configuration not stated)	-4	.	10	4	7	1	.	.
CC(=O)OC[C@]1(OC(C)=O)C[C@@]23CC[C@H]4[C@@](C)(CCC[C@@]4(C)C(=O)O)[C@@H]2CC[C@@H]1C3	0	-3	-1	-3	0	14	.	.
NCCCC(C(=O)O)N(C(=O)OCc1ccccc1)C(=O)OCc1ccccc1 (configuration not stated)	0	.	-1	4	1	8	.	.
O=C(O)c1c(C(=O)N2N=C3/C(=C/c4ccccc4)CCCC3C2c2ccccc2)cccc1[N+](=O)[O-] (configuration not stated)	-5	8	-3	-1	12	35*	56*	17*
O=C(N[C@H](C(=O)N1CCC[C@H]1C(=O)NCCc1ccccc1Cl)c1ccccc1)c1ccco1	1	.	-2	2	6	-1	.	.
CNc1nc(N)c([N+](=O)[O-])c(Nc2cccc(OC)c2)n1	1	.	3	-2	-2	.	.	.
c1ccc(-c2ccc3ccccc3n2)cc1	-3	2	6	2	12	1	.	.
Cc1ccc(S(=O)(=O)N2CCCC2C(=O)N2CCN(c3ccccc3)CC2)cc1C (configuration not stated)	0	.	4	1	-6	-1	.	.
Cc1ccc(-n2c(=S)sc3c(=O)n(-c4ccc(F)cc4)c(SCC(=O)O)nc32)cc1C	0	-3	2	0	6	36*	30	6.4*
COc1ccccc1C(=O)NCc1ccccc1	2	0	-4	3	-1	-5	.	.
CC(C)CC(=O)c1c(O)cc(O)c2c1OC1=C(C(=O)C(C)(C)C(=O)C1(C)C)C2CC(C)C (configuration not stated)	-3	.	1	-1	19	29	.	.
COc1cc(/C=C2\C(=N)N3N=C(S(C)(=O)=O)SC3=NC2=O)ccc1OC(=O)c1cccs1	1	5	1	5	8	52*	86*	63*
O=C(O)c1[nH]c2ccccc2c1C(c1cc(Br)ccc1O)c1c(C(=O)O)[nH]c2ccccc12	9	-8	-2	-1	2	95*	76*	40*
c1ccc(-c2ccc(C3=Nn4c(nnc4-c4ccccn4)SC3)cc2)cc1	-2	.	8	-1	5	2	.	.
O=c1[nH]c(C2CCN(S(=O)(=O)c3ccccc3F)CC2)nc2c1nnn2Cc1ccc2c(c1)OCCO2	-4	-9	-2	-1	-7	2	.	.
Cc1ccc(C(=O)C2CCN(CC(=O)N3CCCC3)CC2)cc1	5	.	2	5	-1	4	.	.
COc1ccc(C)cc1NC(=O)c1ccccc1NS(=O)(=O)c1ccc(Cl)s1	-1	-6	-4	-3	2	90*	84*	54*
COC(=O)CC1=NN(c2ccc(OC)cc2)C(=O)C1	1	7	-6	-4	2	43*	2	0
CCCCCCCC(=O)Nc1ccc(S(=O)(=O)Nc2nccs2)cc1	-3	-6	-2	1	-3	55*	41*	18*
COc1ccc(Cn2c(O)c(C=Nc3ccccc3C(=O)O)c3ccccc3c2=O)cc1	-7	-8	-3	-1	2	23	.	.
CC1=Nc2ccccc2/C1=C/c1c(N)n2c(S(=O)(=O)C(C)C)nsc2nc1=O	-3	-1	-5	0	2	73*	59*	21*
CC1=N/C(=C\c2ccc([N+](=O)[O-])cc2)C(=O)N1c1ccc(C)c(Cl)c1	1	.	6	4	-1	7	.	.
O=C(O)c1cccc(NC(=O)c2cccc(S(=O)(=O)N3CCc4ccccc4C3)c2)c1	1	-1	0	3	4	37*	23	4.5*
CCOC(=O)c1sc(N2C(=O)C(O)=C(C(=O)c3ccc(C)o3)C2c2cccc([N+](=O)[O-])c2)nc1C (configuration not stated)	5	-4	1	-3	2	55*	78*	42*
C/C(=N\NC(=O)c1cc(O)ccc1O)c1cccc(NC(=O)c2cccc(Cl)c2)c1	55*	-5	-6	20	31*	45*	22	8.4*
SMILES	LEDGF integ inh	ABHD5-PLIN5 inh	MBD2 inh	UHRF1 binding	PRMT1 inh	rCAG binder	rCAG bind conf	dCAG dye counter
CCCCNC(=O)C[C@H]1C[C@@]2(C(=O)OC)C(=C[C@H](C(C)(C)C)O[C@@H]2C)N(Cc2ccc3c(c2)OCO3)C1=O	-4	.	1	-1	-2	0	.	.
CC1(C(=O)NS(=O)(=O)c2cccc(C#N)c2)CCN1C(=O)c1ccccc1CCc1ccccc1 (configuration not stated)	2	-12	0	1	0	46*	39*	9.5*
COc1cccc(CNC(=O)[C@H]2CCCN2C(=O)[C@H]2CCCN2S(=O)(=O)c2cccc(C)c2)c1	1	.	-1	-2	0	1	.	.
O=[N+]([O-])c1cc(-c2ccccc2)cc([N+](=O)[O-])c1O	1	4	-11	-9	4	11	.	.
Cc1ccc(NC(=S)NNC(=O)CSc2nnc(SCc3cccc4ccccc34)s2)cc1	7	.	1	-8	-6	52*	51*	20*
O=C(NC1=N[C@@]2(C=C3CCCCC3n3c(=O)n(-c4ccccc4)c(=O)n32)[C@H](Cc2ccccc2)N1Cc1ccccc1)c1ccccc1 (some centres not stated)	2	.	-6	1	1	56*	53*	20*
COc1ccc(-c2ccc3c(n2)CCCN3Cc2ccccc2C(F)(F)F)cc1	2	.	-4	-4	-2	7	.	.
CC(C)(C)c1ccc(S(=O)(=O)NC(=O)C2(C)CCN2C(=O)CC2CCCC2)cc1 (configuration not stated)	5	7	-1	0	3	37*	22	3
Cc1ccc(OCc2nnc(SCC(=O)O)n2N)cc1	1	-8	5	0	-1	-1	.	.
O=c1/c(=C/c2ccco2)sc2nc(-c3ccccc3Br)nn12	2	-2	4	3	7	14	.	.
COC(=O)C1=C(C)N(C)C(=NCc2ccc3c(c2)OCO3)NC1c1ccc(C(F)(F)F)cc1 (configuration not stated)	-1	.	-2	1	-7	11	.	.
Cc1nn(-c2ccccc2)c(Cl)c1/C=C1\SC(=S)NC1=O	0	5	0	1	0	65*	64*	18*
COC(=O)C1CN(Cc2cn(Cc3ccc(OC)cc3)nn2)CCS(=O)(=O)N1Cc1ccc(OC)cc1 (configuration not stated)	-2	.	-1	7	-4	7	.	.
